The supplement of paper PMC6555819

What was measured:
Experiment in all cases: PBM binding z-score (relative to random genomic background probes); higher = stronger binding; sequences stand for … in GC…GCGATTGACAGCGTAGAATGAAGG
[1] = tested on: FXR:RXRa (NR concentration 270 nM, RXRa partner concentration 90 nM)
Procedure, shortened: (§1)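 Binding buffer was PBS pH 7.4 with 2% milk, 0.02% Triton X-100, 1 mM DTT, 0.2 mg/mL BSA and 0.4 mg/ml salmon testes DNA. In it, ligand-free nuclear receptor dimers were incubated 1 h on custom Agilent 4×180K protein-binding microarrays carrying double-stranded probes. Antibodies against each partner (one per run) detected binding, and z-scores were calculated against random background probes after regression normalization of scanned fluorescence.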

[2] = tested on: LXRa:RXRa (NR concentration 270 nM, RXRa partner concentration 90 nM)
Procedure, shortened: as §1

[3] = tested on: LXRa homodimer (NR concentration 270 nM)
Procedure, shortened: as §1

[4] = tested on: LXRb:RXRa (NR concentration 270 nM, RXRa partner concentration 90 nM)
Procedure, shortened: as §1

[5] = tested on: LXRb homodimer (NR concentration 270 nM)
Procedure, shortened: as §1

[6] = tested on: PPARa:RXRa (NR concentration 270 nM, RXRa partner concentration 90 nM)
Procedure, shortened: as §1

[7] = tested on: PPARg:RXRa (NR concentration 180 nM, RXRa partner concentration 90 nM)
Procedure, shortened: as §1

[8] = tested on: PPARg:RXRa 270nM:90nM, anti-RXR (NR concentration 270 nM, RXRa partner concentration 90 nM)
Procedure, shortened: as §1

[9] = tested on: PPARg:RXRa 30nM:10nM, anti-RXR (NR concentration 30 nM, RXRa partner concentration 10 nM)
Procedure, shortened: as §1

[10] = tested on: PPARg:RXRa 90nM:30nM, anti-RXR (NR concentration 90 nM, RXRa partner concentration 30 nM)
Procedure, shortened: as §1

[11] = tested on: PPARg:RXRa DBDmut IVT, anti-RXR (DBD mutation: RXRa K156A/R161A, NR concentration 270 nM, RXRa partner concentration 90 nM)
Procedure, shortened: as §1

[12] = tested on: PPARg:RXRa IVT, anti-PPARg (NR concentration 270 nM, RXRa partner concentration 90 nM)
Procedure, shortened: as §1

[13] = tested on: PPARg DBDmut:RXRa IVT, anti-PPARg (DBD mutation: PPARg1 K132A/R137A, NR concentration 270 nM, RXRa partner concentration 90 nM)
Procedure, shortened: as §1

[14] = tested on: PPARg DBDmut IVT, anti-PPARg (DBD mutation: PPARg1 K132A/R137A, NR concentration 270 nM)
Procedure, shortened: as §1

[15] = tested on: PPARg homodimer (NR concentration 180 nM)
Procedure, shortened: as §1

[16] = tested on: PXR:RXRa (NR concentration 270 nM, RXRa partner concentration 90 nM)
Procedure, shortened: as §1

[17] = tested on: PXR homodimer (NR concentration 270 nM)
Procedure, shortened: as §1

[18] = tested on: RARa:RXR (NR concentration 270 nM, RXRa partner concentration 90 nM)
Procedure, shortened: as §1

[19] = tested on: RARa homodimer (NR concentration 270 nM)
Procedure, shortened: as §1

[20] = tested on: RARb:RXRa (NR concentration 270 nM, RXRa partner concentration 90 nM)
Procedure, shortened: as §1

Sequence	PBM binding z-score [1]	PBM binding z-score [2]	PBM binding z-score [3]	PBM binding z-score [4]	PBM binding z-score [5]	PBM binding z-score [6]	PBM binding z-score [7]	PBM binding z-score [8]	PBM binding z-score [9]	PBM binding z-score [10]	PBM binding z-score [11]	PBM binding z-score [12]	PBM binding z-score [13]	PBM binding z-score [14]	PBM binding z-score [15]	PBM binding z-score [16]	PBM binding z-score [17]	PBM binding z-score [18]	PBM binding z-score [19]	PBM binding z-score [20]
TCTGCTAGGTCAGTTGGACAGCTAACGAGCTGCC	0.721	0.508	-0.846	-0.0468	0.424	1.12	0.413	1.36	1.23	1.21	2.28	2.83	0.449	0.399	-0.587	-0.183	-1.13	-0.205	-1.3	3.26
ATATGTAGGTTAGCTGGGGTCATTCTGACTAGGC	4.61	5.75	3.4	4.86	1.32	5.07	5.36	5.24	2.82	4.48	7.04	6.37	3.34	2.13	2.71	6.41	3.72	5.57	1.37	2.88
TCTTGTTGATCAACAGGAGGTTAAGAAAGATCGA	-0.388	1.08	0.0425	0.962	-0.0113	1.21	-0.165	1.01	2.18	2.1	0.718	0.445	1.15	0.996	-0.401	0.703	-0.344	0.688	-0.505	0.432
ATCGAAAGGTCGCGGTGAGTATAGAGAAAGGGAA	6	4.14	0.362	3.7	0.371	5.23	4.84	4.74	1.65	3.31	0.748	2.76	0.634	0.427	1.87	3.21	0.401	3.63	0.883	4.66
CAAACTAGGTCAAAGGACAAAGTCGAGCCAACCA	4.29	3.41	0.833	2.68	0.636	5.81	10.2	8.77	8.72	9.77	8.09	8.38	2.59	0.234	1.32	1.72	0.313	3.01	0.239	4.03
CCAGACAGGTGAGAAGGTAACTAAGCCTCGATTA	-0.00461	0.0397	-0.256	-0.0609	-0.426	0.532	0.439	0.258	-0.00796	-0.013	0.948	0.601	-0.627	-0.192	0.387	-0.327	0.346	-0.102	0.36	0.585
CTACCAAGGTGAACAATGTCGTTGATTACTATTC	0.559	0.263	0.0434	0.937	0.00375	1.37	0.621	0.75	0.226	0.326	2.67	2.51	0.151	0.164	0.475	0.327	-0.0411	0.755	0.471	1.67
CCAAGCAGGCCAGGGTCACTCAAGCATTTCGCTT	2.12	1.76	-0.279	1.95	-0.754	3.07	0.977	1.81	-0.229	0.599	0.264	0.738	-0.543	-1.4	1.53	2.65	-0.14	3.4	0.312	2.61
ATACCAAGGTGAACGTGAGGTCGTTGATACTAAC	3.12	3.08	1.29	2.47	-0.133	2.87	2.13	1.87	0.56	1.48	2.44	3.17	1.14	0.95	1.83	4.23	1.48	3.21	0.99	2.43
CCTTACGGGTCACTGACAGGTTAGAGCATTTGGA	5.51	3.9	0.227	3.04	-0.348	5.19	4.35	4.64	1.58	3.02	3.5	3.63	0.322	-0.672	2.02	3.32	-0.369	4.51	0.501	3.95
TCTATTAGTTGATTAGGGCAACGGAAACAGCGGA	0.551	0.44	0.103	0.473	0.812	0.801	0.284	1.99	3.35	3	2.04	1.27	0.436	0.954	0.288	0.192	0.475	0.276	0.743	0.963
AGAATCAGGTTATACGTAGATCAGGGAAGAAAGT	0.826	0.893	0.313	0.875	0.265	1.63	1.11	1.38	0.762	0.859	3.66	2.1	1.47	0.861	0.756	0.61	0.471	0.799	0.86	0.961
TCTATTAGTTGATTATGGCAACCGAAACAGCGGA	0.958	0.726	0.306	0.64	1.08	0.209	0.113	1.91	4.11	3.45	2.17	0.613	1.3	1.66	1.37	0.553	0.671	0.747	1.89	0.407
CCGACTGGGGCATAATGTTACCATAAGCCAGCCC	-0.414	-0.333	-0.335	-0.186	-0.735	0.127	1.15	1.01	-0.289	0.632	2.47	2.12	-0.872	-0.687	0.105	-0.537	-0.468	-0.283	-0.0507	0.133
GCAGACATGTGAAACGCAGGTAACTCAGGGTGGC	-0.536	-0.654	-0.866	-0.864	-1.11	-0.505	0.622	-0.625	-0.725	-0.59	-0.934	-0.641	-0.654	-1.35	-1.78	-0.925	-0.866	-0.472	-0.769	-0.383
CCTTACGGGTCACTCCAGGGTATAGCATCGGAGT	4.69	6.8	0.368	3.85	-0.114	4.27	3.23	3.68	1.19	2.52	2.07	3.17	-0.61	-0.915	2.12	3.89	0.022	3.65	-0.123	3.54
CGTCAAAGTTCAAGGTAACGTAACAGAAAGCAGC	6.65	5.73	2.59	3.46	1.01	4.81	4.45	5.18	2.02	3.97	0.893	2.47	1.4	0.701	2.19	4.2	2.44	3.28	1.04	5.17
CCTTACGGGTCACTCCGGGTTATAGCATCGGAGT	5.38	6.79	0.448	4.31	0.169	4.62	3.58	4.18	1.34	3.26	1.96	3.06	0.27	-0.00571	1.92	4.6	-0.199	3.88	0.188	3.37
CTAACGAGGGCATGAGTTGATAGCAAATGCCGAT	0.543	0.409	-0.604	0.119	-0.182	1.54	1.71	2.02	0.704	1.51	3.84	2.56	0.128	0.129	0.262	0.639	0.123	0.588	0.359	2.01
CCTAGTTGGTCAAAGTCACACACGCTATAGGTAC	0.342	0.505	0.567	0.625	0.603	0.517	1.35	1.68	0.915	1.46	1.7	1.52	0.647	0.822	1.59	0.0775	0.736	0.303	1.44	1.42
ACTAGCAGGCCAAGTTTGGGCCACTCAAACAAAG	-0.478	-0.716	-0.865	-0.61	-1.23	-0.243	-0.254	-0.685	-0.785	-0.814	0.654	0.241	-1.11	-0.696	-1.66	-0.855	-0.899	-0.593	-1.32	0.466
CCTTACGTGTCAAGGTTATAGCACGGGTGGTACG	0.976	0.929	0.288	0.638	0.609	1.36	0.992	0.8	0.3	0.364	0.564	0.962	-0.292	0.0662	0.942	0.998	0.776	1.16	1.18	1.57
AATAGTTGGTCAGCTGAGGTCACACACAATTCGG	3.52	3.25	3.1	3.57	1.05	3.81	2.21	2.14	0.525	1.25	1.3	2.86	1.06	0.792	3.85	5.58	2.36	4.78	2.44	3.7
TCATATAGGTCAATGCTAGGTGAAAGTCCGATCT	5.19	4.7	1.51	3.52	1.02	5	5.86	6.06	4.7	5.89	6.69	6.83	1.25	2.16	2.7	2.78	0.347	3.7	1.3	4.21
CCTAGTTGGTCAGGAGGACACACACCGGATATGA	0.321	0.0708	0.61	0.0444	0.0185	0.000867	1.08	0.072	-0.0757	-0.0104	0.664	1.14	-0.182	0.142	0.859	-0.126	0.473	0.228	1.7	1.4
GCAGACAGGTGAAACGCAGGAAACTCAGGGTGGC	-0.517	-0.226	-0.695	-0.346	-1.08	0.952	0.592	-0.351	-0.59	-0.582	0.874	0.378	-0.857	-0.37	-0.537	-0.387	-0.338	-0.0101	-0.25	0.527
ACTACTAGTTGACTTAGGGCAACCGATACGACGC	0.249	0.17	0.195	0.0613	0.134	0.123	1.04	0.267	0.432	0.312	0.365	0.47	0.77	0.857	0.669	0.14	-0.0753	0.458	0.347	0.59
CGTCCAAGGTCAATGCTAGGTCAGAGAAAGCATT	6.97	5.95	2.67	4.32	0.8	5.25	4.39	4.86	1.59	3.76	3.57	3.92	0.456	-0.0823	4.96	4.85	1.92	5.99	1.27	5.25
